In PubChem BioAssay AID588790 (National Center for Advancing Translational Sciences (NCATS), 2011) one finds Potency data, which are given here for 51 molecules.

The whole screen tested about 1,200 compounds, of which about 85 (7%) were called active. Calls come from the whole dose curve. The entries come from a sample that favours actives as a whole. Entries that show only a call come without a potency.
Potency is the fitted concentration of half-maximal effect.

Chain of Beta-2 adrenergic receptor (Homo sapiens) (P07550 whole entry, looked up): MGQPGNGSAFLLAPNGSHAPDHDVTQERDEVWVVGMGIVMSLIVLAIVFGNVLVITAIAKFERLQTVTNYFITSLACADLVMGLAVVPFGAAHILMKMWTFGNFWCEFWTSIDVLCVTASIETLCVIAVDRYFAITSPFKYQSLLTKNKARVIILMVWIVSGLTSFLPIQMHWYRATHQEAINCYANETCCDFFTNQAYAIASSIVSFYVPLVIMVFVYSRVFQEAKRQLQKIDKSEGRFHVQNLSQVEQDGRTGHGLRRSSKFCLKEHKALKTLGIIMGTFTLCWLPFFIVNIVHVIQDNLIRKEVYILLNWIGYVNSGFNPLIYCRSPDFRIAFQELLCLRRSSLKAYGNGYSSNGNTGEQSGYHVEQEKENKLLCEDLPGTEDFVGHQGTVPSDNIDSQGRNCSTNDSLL

This assay addresses Beta-2 adrenergic receptor (Homo sapiens) (UniProt P07550). In words: qHTS assay of beta-arrestin-biased ligands of beta2-adrenergic receptor: Hit Validation with GloSensor. The settings on record: W9-Glo22F cells, GloSensor cAMP luminescence, beta2AR agonism; activation: at 46.1 µM (top of the series). An outline of the steps:
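Luminescence measured 10 min after GloSensor reagent addition at room temperature. Preceded by compound pinning onto W9-Glo22F cells that had been cultured overnight at 37 deg C under 5% CO2.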
Take `COc1ccccc1NC(=S)N/N=C1\CC(C)(C)Oc2ccc(O)cc21`: the Potency entry was “inactive”.

For `COc1ccccc1N1CCN(C(=O)c2cc3ccccc3[nH]2)CC1`, the Potency result was “inactive”.

Consider `O=C(Cn1c(=O)c2sccc2n(Cc2cccc([N+](=O)[O-])c2)c1=O)NCCc1ccccc1`, for which the Potency result is “inactive”.

Consider `CCNc1nc(NCC)nc(N(C)/N=C/c2ccco2)n1`, for which the Potency is 20.6 µM (active).

Regarding `COc1cc(OC)c(NS(=O)(=O)c2cc(C(=O)OC(C)C(=O)NC3CC3)c(Cl)cc2Cl)cc1Cl` (stereo unspecified), the Potency entry was “inactive”.

Regarding `O=C(CNC(=O)c1ccccc1F)Nc1ccc2c(c1)OCO2`, the Potency entry was “inactive”.

For the molecule `C/C(=N\NC(=S)NCc1ccccc1)c1ccccc1F`, the Potency entry was “inactive”.

Turning to `COc1ccc(NS(=O)(=O)c2ccc3oc(SC4CCOC4=O)nc3c2)cc1` (stereo unspecified), the Potency result is “inactive”.

Take `COc1ccc(/C(C)=N/NC(=S)NCCc2ccccc2)c(O)c1`: the Potency entry was “inactive”.

As to `O=[N+]([O-])c1cc(Cl)c(O)c2ncccc12`, the Potency entry is “inactive”.

Regarding `NC(=S)N/N=C1\CCOc2ccc(F)cc21`, the Potency entry was “inactive”.

Take `CCN(CC)c1ccc(/C=N/Nc2nc(C)cc(C)n2)cc1`: the Potency entry is “inactive”.

With `O=C(Oc1c(-c2ccco2)oc2ccccc2c1=O)c1cccnc1`, the Potency was 32.6 µM (active).

Consider `C/C(Cl)=C\Cn1c(O)c(N=NC(N)=S)c2ccccc21`, for which the Potency result is “inactive”.

With `N/C(=C\C(=O)c1cc(Cl)ccc1O)C(Cl)(Cl)Cl`, the Potency was 23.1 µM (active).

For `CO/C=C\C=C/c1nnn(-c2ccc(Cl)cc2)n1`, the Potency entry was “inactive”.

Take `CC1CCN(c2c(NCc3ccc(C(=O)NCCc4ccc(Cl)cc4)cc3)c(=O)c2=O)CC1`: the Potency result was “inactive”.

For `Oc1ccc(NCc2cccc(OCc3ccccc3)c2)cc1`, the Potency entry is “inactive”.

Consider `COc1ccc(CCNc2nc(-c3ccccn3)cs2)cc1OC`, for which the Potency is 20.6 µM (active).

On to `CCOc1ccc(/C(CCC(=O)O)=N/NC(=S)NCCc2ccccc2)cc1`, for which the Potency result was “inactive”.

Take `COc1ccc(NC(=S)NC(=O)c2ccc3c(c2)OCCO3)cc1`: the Potency result was “inactive”.

Take `CCc1cc(C(=O)N(CC(C)C)c2c(N)n(Cc3ccccc3)c(=O)[nH]c2=O)sc1C`: the Potency entry was “inactive”.

With `CNc1sc(C(=O)c2ccccc2F)c(N)c1-c1nc2ccccc2s1`, the Potency was 18.4 µM (active).

On to `O=C1NC(=NCc2ccccc2)S/C1=C/c1ccc(O)cc1`, for which the Potency was 23.1 µM (active).

For the molecule `Cn1c(SCC(=O)N/N=C/C=C/c2ccco2)nc2ccccc21`, the Potency result is “inactive”.

Consider `Cc1ccnc(NC(=O)c2c(-c3ccccc3Cl)noc2C)c1`, for which the Potency result is “inactive”.

For `O=C1C=CC(O)(c2cc(=O)c3c(O)cc(O)cc3o2)C=C1`, the Potency entry is “inactive”.

As for `Oc1ccc(/C=N/NC(=S)NC2CC3CCC2C3)cc1` (stereo unspecified), the Potency entry was “inactive”.

For `COc1ccc2c(c1)c(=O)c(C(=O)c1ccccc1)cn2Cc1ccccc1`, the Potency entry is “inactive”.

For the molecule `CCN(CC)C(=O)CN(c1cccc(OC)c1)S(=O)(=O)c1ccc(C)cc1`, the Potency result was “inactive”.

Turning to `C=CCn1c(CCn2c3ccccc3c3ccccc32)n[nH]c1=S`, the Potency entry was “inactive”.

`C=CCNC(=S)N/N=C(\C)c1cccc(OC)c1`: the Potency result was “inactive”.

Consider `COCCNC(=S)N/N=C(\C)c1ccccc1F`, for which the Potency was 29.1 µM (active).

In the case of `COCCCNC(=S)N/N=C/c1cccc(OC)c1O`, the Potency entry is “inactive”.

Take `NNc1ccc(Cl)nn1`: the Potency entry is “inactive”.

Take `COc1ccc(C(=O)N/N=C/C(Br)=C/c2ccccc2)cc1`: the Potency entry was “inactive”.

`CCN(CC)S(=O)(=O)c1ccc(N=Nc2c(C)[nH]n(C(N)=S)c2=O)cc1`: the Potency entry was “inactive”.

Turning to `COc1ccc(C(C)NC(=O)c2ccc(Br)cc2)cc1OC` (stereo unspecified), the Potency result was “inactive”.

On to `COc1ccc(C2CC(O)(c3ccccc3)Oc3cc(OC)c(OC)c(OC)c32)cc1` (stereo unspecified), for which the Potency result is “inactive”.

For the molecule `COc1cccc(/C=N/Nc2ncc(C(F)(F)F)cc2Cl)c1O`, the Potency is 25.9 µM (active).

As for `Cc1ccc(CNc2ccc(O)cc2)cc1`, the Potency entry was “inactive”.

Consider `CNC(=S)N/N=C1\CC(c2ccccc2)Oc2ccccc21` (stereo unspecified), for which the Potency entry is “inactive”.

For the molecule `Cc1ccc(NC(=S)N2CCn3cccc3C2c2cccnc2)cc1` (stereo unspecified), the Potency entry is “inactive”.

As for `C/C(=N\NC(=S)NC1CCCCC1)c1ccc(C)o1`, the Potency result was “inactive”.

As to `C=CCn1c(O)c(N=NC(=S)Nc2ccccc2F)c2cc(S(=O)(=O)N3CCOCC3)ccc21`, the Potency result is “inactive”.

As to `CCCNC(=O)COc1ccc2c(=O)c(Oc3ccccc3F)coc2c1`, the Potency entry was “inactive”.

Take `COc1cc(CN(C2CCCCC2)S(=O)(=O)c2ccc(S(=O)(=O)N(C)C3CCCCC3)cc2)cc(OC)c1OC`: the Potency entry was “inactive”.

Consider `CCC(NC(C)C)C(O)c1ccc(O)c2[nH]c(=O)ccc12` (stereo unspecified), for which the Potency is 0.0058 µM (active).

In the case of `N#C/C(=C\c1ccc(Cl)cc1)c1nc2ccccc2o1`, the Potency result was “inactive”.

For `CCN(CC)c1cc(C(F)(F)F)nc(-c2ccccn2)n1`, the Potency result is “inactive”.

Regarding `CCNC(=S)N/N=C/c1ccco1`, the Potency result was “inactive”.
